Here are results for 39 compounds from PubChem BioAssay.

Entries with a potency or affinity are not part of this list. A number with no mark means an inactive call.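 How the source made its calls, unless noted: active means a dose-response fit showing signal loss, with half-maximal concentration no higher than twice the top tested dose; inconclusive means flat fit between 30% and 70% signal loss, or poor fit; inactive means the rest.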

One experiment is described as follows: C. neoformans lysis by adenylate kinase leakage – AK release luminescence, cherry-picks, dose response (AID 687000;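 active means fitted dose curve reaches 40% lysis signal rise at or below the highest valid concentration tested for that sample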;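 further: luminescent detection of adenylate kinase leaking from lysed yeast; 0% = median neutral control signal and 100% = double that signal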). As to conditions: 4 h, 100% = twice the neutral-control signal; series mostly up to 15 µM; lysis activity: at the top concentration.
Take `CC(C)(C)c1ccc(OCC(=O)NC(c2ccccc2)c2ccccc2)cc1`: the “lysis activity” value was -14.8% [at 19.5 µM].
As for `C[C@H]1CCCCO[C@H](CN(C)S(=O)(=O)c2ccc(Cl)cc2)[C@@H](C)CN([C@@H](C)CO)C(=O)c2cc(NS(=O)(=O)c3cccs3)ccc2O1`, the “lysis activity” value was -11.3%.
With `C[C@H](CO)N1C[C@H](C)[C@@H](CN(C)C(=O)Nc2cccc3ccccc23)Oc2c(cccc2N(C)C)C1=O`, the “lysis activity” value is -12.4%.
Still for that read-out and setting: next, `CC(C)NC(=O)Nc1ccc2c(c1)CC(=O)N([C@H](C)CO)C[C@H](C)[C@H](CN(C)S(=O)(=O)c1ccc(Cl)cc1)O2`: -6.06%; `C[C@@H]1CCCCO[C@H](CN(C)Cc2ccncc2)[C@@H](C)CN([C@@H](C)CO)C(=O)c2cc(NC(=O)Nc3ccccc3)ccc2O1`: -13.3%.
Take `C[C@@H](NC(=O)C[C@@H]1CC[C@@H]2[C@H](COC[C@H](O)CN2Cc2cc(F)ccc2F)O1)c1ccccc1`: the “lysis activity” value is 0.101%.
With `CC1CCCCN1C(=O)CSc1nc(C2CC2)nc2c1cnn2-c1ccccc1` (stereo unspecified), the “lysis activity” value is -39.3%.

A further experiment is described as follows: viability loss in HepG2 hepatoma cells – cell-based, cherry-picks, set 2, cytotoxicity control, dose response (AID 687002). As to conditions: ATP luminescence (CellTiter-Glo), 48 h; series mostly up to 26 µM; activity change, negative = cytotoxicity: at the top concentration. A general note: In ATP-based viability assays light output follows the ATP content of the culture.
For the compound `CO[C@H]1CC[C@H]2CCOc3c(C#N)cccc3C(=O)N(C)C[C@@H](C)C(=O)N(C)C[C@H]1O2`, the “activity change, negative = cytotoxicity” value was -5.99%.
With `C[C@@H]1CN([C@H](C)CO)C(=O)c2c(c3ccccc3n2C)-c2ccccc2CO[C@H]1CN(C)S(=O)(=O)c1ccc(Cl)cc1`, the “activity change, negative = cytotoxicity” value was 36.7% [at 23.5 µM].
For `CO[C@H]1CN(C)C(=O)c2cc(NS(=O)(=O)CC(F)(F)F)ccc2OC[C@@H](C)N(Cc2cccnc2)C[C@@H]1C`, the “activity change, negative = cytotoxicity” value is 11.7%.
In the case of `CC(C)C#Cc1ccc2c(c1)O[C@H](CN(C)C(=O)Cc1ccccn1)[C@H](C)CN([C@H](C)CO)S2(=O)=O`, the “activity change, negative = cytotoxicity” value was -10.1%.
On the same count and under the same terms, next, `C[C@@H]1CN([C@@H](C)CO)C(=O)c2cc(NC(=O)Nc3cccc4ccccc34)ccc2O[C@@H]1CN(C)C(=O)Nc1ccccc1`: 2.82%; `O=C1CCC(C(=O)Nc2cccc(C(F)(F)F)c2)N1` (stereo unspecified): -0.03%.
For the compound `O=C(Nc1ccccc1)N1CCCCN2[C@H](CO)[C@@H](c3ccc(C#CC4CC4)cc3)[C@@H]2C1`, the “activity change, negative = cytotoxicity” value is 2.67%.
`CC(C)NC(=O)Nc1cccc2c1O[C@H](CN(C)C)[C@H](C)CN([C@@H](C)CO)C2=O`: the “activity change, negative = cytotoxicity” value is -8.57%.
For the compound `COc1ccc(NC(=O)Nc2ccc3c(c2)C(=O)N([C@H](C)CO)C[C@H](C)[C@H](CN(C)C(=O)Cc2ccccc2)OCCCC[C@H](C)O3)cc1`, the “activity change, negative = cytotoxicity” value was 7.12%.
Regarding `COc1ccc(CN(C)C[C@@H]2Oc3ccc(NC(=O)Nc4ccc(F)cc4)cc3CC(=O)N([C@H](C)CO)C[C@H]2C)cc1`, the “activity change, negative = cytotoxicity” value was -5.5%.
For `C[C@@H]1CN([C@@H](C)CO)C(=O)CCCn2nncc2CO[C@@H]1CN(C)Cc1cccc(C(F)(F)F)c1`, the “activity change, negative = cytotoxicity” value was 4.01%.
With `C[C@@H]1CN([C@@H](C)CO)S(=O)(=O)c2ccc(C#CC3CC3)cc2O[C@H]1CN(C)CC1CCOCC1`, the “activity change, negative = cytotoxicity” value is -4.01%.
As to `C[C@@H]1CN([C@@H](C)CO)S(=O)(=O)c2ccc(C#Cc3ccc(F)cc3)cc2O[C@H]1CN(C)C(=O)NC1CCCC1`, the “activity change, negative = cytotoxicity” value is 15.7%.
Still for that read-out and setting: next, `COc1ccccc1CN1CC[C@H]2[C@H](CO)Nc3ccc(C#Cc4ccccc4)cc3[C@H]21`: -23.9% [at 23.5 µM]; `C[C@H]1CN([C@@H](C)CO)C(=O)Cc2cc(NC(=O)Nc3ccccc3)ccc2O[C@H]1CN(C)C(=O)Nc1ccc2c(c1)OCO2`: 17%; `C[C@H](NC(=O)C[C@@H]1C=C[C@H](NC(=O)CN2CCOCC2)[C@@H](CO)O1)c1ccccc1`: 4.72%.
In the case of `O=C(Nc1ccc(Cl)c([N+](=O)[O-])c1)c1ccco1`, the “activity change, negative = cytotoxicity” value is 18%.
Consider `CC(=O)N1[C@@H](CO)[C@H](c2ccc(-c3ccccc3)cc2)[C@@H]1CNC(=O)C1CC1`, for which the “activity change, negative = cytotoxicity” value is -4.26%.
The same measure, in the same setting: next, `CC(C)NC(=O)Nc1ccc2c(c1)CC(=O)N([C@@H](C)CO)C[C@@H](C)[C@@H](CN(C)Cc1ccc(Oc3ccccc3)cc1)O2`: -0.186%.
As to `O=C(C[C@H]1CC[C@H]2[C@@H](COC[C@H](O)CN2Cc2cccc(Cl)c2)O1)Nc1nccs1`, the “activity change, negative = cytotoxicity” value is 7.06%.
On to `Cc1cc(C)c(NC(=O)C2CCCCN2C)c(C)c1` (stereo unspecified), for which the “activity change, negative = cytotoxicity” value is -0.645%.
Consider `N#Cc1ccc(-c2ccc3c(c2)[C@H]2[C@H](CCN2C(=O)Cc2ccccc2)[C@@H](CO)N3)cc1`, for which the “activity change, negative = cytotoxicity” value was 8.49% [at 23.5 µM].
The same measure, in the same setting: as for `CCCNC(=O)N(C)C[C@@H]1Oc2ncc(C#CCc3ccccc3)cc2C(=O)N([C@@H](C)CO)C[C@@H]1C`, the figure is -1.47%; as for `CC=Cc1ccc2n(c1=O)C[C@@H]1[C@@H](CO)[C@H](C(=O)N3CCCCC3)N(Cc3ccccc3)[C@H]21` (mixture of isomers), -10.8%.
As for `CNC[C@H]1OCCCC[C@H](C)Oc2ccc(NC(=O)CCCN(C)C)cc2C(=O)N([C@H](C)CO)C[C@@H]1C`, the “activity change, negative = cytotoxicity” value was 1.56%.
`COc1ccc(-c2cnc3c(c2)C(=O)N([C@H](C)CO)C[C@H](C)[C@H](CN(C)Cc2ccc(F)cc2)O3)cc1`: the “activity change, negative = cytotoxicity” value is 0.022%.
The same measure, in the same setting: next, `O=C(NC[C@@H]1[C@H](c2ccccc2)[C@@H](CO)N1C(=O)Cc1cccnc1)C1CCC1`: -3.44%.
Still for that read-out and setting: next, `Cc1noc(C)c1NC(=O)Nc1ccc2c(c1)C(=O)N(C)[C@@H]1CC[C@H](CC(=O)N[C@H]3CCN(Cc4ccccc4)C3)O[C@@H]1CO2`: 1.28% [at 23.5 µM].
As to `CC(C)NC(=O)N[C@H]1CC[C@@H](CCNC(=O)C2CC2)O[C@@H]1CO`, the “activity change, negative = cytotoxicity” value was -13.2%.
As to `C[C@@H]1CCCCO[C@H](CN(C)C(=O)Nc2ccc(F)cc2)[C@H](C)CN([C@@H](C)CO)C(=O)c2cc(NS(=O)(=O)c3ccc(Cl)cc3)ccc2O1`, the “activity change, negative = cytotoxicity” value is 32.8%.
With `C[C@H]1CN([C@@H](C)CO)C(=O)Cc2cc(NC(=O)CCCCCC(=O)Nc3ccccc3N)ccc2O[C@H]1CN(C)Cc1ccc2c(c1)OCO2`, the “activity change, negative = cytotoxicity” value was -28.5%.
As to `CN1CCc2c(sc(N)c2C(=O)c2ccc(Cl)cc2)C1`, the “activity change, negative = cytotoxicity” value is 3.26%.
With `CC(C)(C)c1ccc(OCC(=O)NC(c2ccccc2)c2ccccc2)cc1`, the “activity change, negative = cytotoxicity” value was 18.3% [at 35 µM].
`C[C@H]1CCCCO[C@H](CN(C)S(=O)(=O)c2ccc(Cl)cc2)[C@@H](C)CN([C@@H](C)CO)C(=O)c2cc(NS(=O)(=O)c3cccs3)ccc2O1`: the “activity change, negative = cytotoxicity” value was 44%.
As for `C[C@H](CO)N1C[C@H](C)[C@@H](CN(C)C(=O)Nc2cccc3ccccc23)Oc2c(cccc2N(C)C)C1=O`, the “activity change, negative = cytotoxicity” value was 3.95%.
On to `CC(C)NC(=O)Nc1ccc2c(c1)CC(=O)N([C@H](C)CO)C[C@H](C)[C@H](CN(C)S(=O)(=O)c1ccc(Cl)cc1)O2`, for which the “activity change, negative = cytotoxicity” value is 12.6% [at 23.5 µM].
Take `C[C@@H]1CCCCO[C@H](CN(C)Cc2ccncc2)[C@@H](C)CN([C@@H](C)CO)C(=O)c2cc(NC(=O)Nc3ccccc3)ccc2O1`: the “activity change, negative = cytotoxicity” value is 0.809%.
Consider `C[C@@H](NC(=O)C[C@@H]1CC[C@@H]2[C@H](COC[C@H](O)CN2Cc2cc(F)ccc2F)O1)c1ccccc1`, for which the “activity change, negative = cytotoxicity” value was 0.043%.
With `CC1CCCCN1C(=O)CSc1nc(C2CC2)nc2c1cnn2-c1ccccc1` (stereo unspecified), the “activity change, negative = cytotoxicity” value was -1.93%.
